{"source": "PubChem BioAssay (Tox21)", "note": "Where “and” joins values, the source holds several entries; their conditions need not be identical. Equal values may be shown once. Results filed as inconclusive are left out. Entries that show only a call come without a potency. Calls of active or inactive are those of the source. The call rests on the fitted dose curve; in most records, active means well fitted cell-killing curve with a large enough effect in the repeat runs; inconclusive means weak or mixed curves, or effect the other way; inactive means flat fitted curve, though single readings scatter. Potency means the concentration at half of the fitted maximal effect.", "data": [{"assay": "cAMP Responsive Elements (CRE) small molecule antagonists, cell-based qHTS assay: qHTS cell viability counter screen (AID 2060913); further: nearly all actives have a fitted effect of over 40% in size", "details": "CRE-bla HEK293T viability, CellTiter-Glo luminescence, 5 h; series mostly up to 92.4 µM", "excerpt": "U.S. Tox21 Program National Center for Advancing Translational Sciences [NCATS] Division of Preclinical Innovation [DPI] U.S. Environmental Protection Agency [EPA] National Institutes of Environmental Health Sciences [NIEHS] National Toxicology Program [NTP] U.S. Food and Drug Administration [FDA] Tox21 Assay Overview: CREB (cyclic-AMP Responsive Element Binding Protein) is a cellular transcription factor. It binds to certain DNA sequences called cAMP Responsive Elements (CRE) and regulates the transcription of the genes. […] This cell line can be used to find agonists/antagonists of the cyclic AMP signaling pathway. The activation of the report gene under culture conditions can be detected by fluorescence intensity. This cell line has been used to screen the Tox21 10K compound library to identify agonists that induce oxidative stress. The cytotoxicity of the Tox21 compound library against the CRE-bla cell line was tested in parallel by measuring the cell viability using CellTiter-Glo assay (Promega, Madison, WI) in the same wells.\nTox21 Assay Protocol Summary: CRE-bla Hek 293T cells were suspended in assay medium (DMEM containing 10% dialyzed FBS, 0.1 mM NEAA, 1 mM sodium pyruvate and 25 mM HEPES) and dispensed at 2,000 cells/4 uL /well into 1536-well black wall/clear bottom plates using a Multidrop Combi (ThermoFisher Scientific, Waltham, MA) dispenser. After the assay plates were incubated at 37 C/5% CO2 for 18 hrs, 23 nL of compounds dissolved in DMSO, positive controls or DMSO only was transferred to the assay plate by a pintool workstation (Kalypsys, San Diego, CA), followed by addition of 1 uL of 1.25uM NKH477 (0.25 uM as final concentration) in assay medium using a Flying Reagent Dispenser (Aurora Discovery, San Diego, CA). The plates were incubated at 37 C and 5% CO2 for 3 hrs. Then 1 uL of LiveBLAzer B/G FRET substrate (Invitrogen, Carlsbad, CA) was added to each well using Bioraptr Flying Reagent Dispenser (FRD, Aurora Discovery, San Diego, CA). The plates were incubated at room temperature for 2 h, then fluorescence intensities were measured using an Envision plate reader (PerkinElmer, Shelton, CT) at Excitation 405nm, Emission 460nm and 530nm. The % activity was determined from the ratio of 460nm/530nm. For cell viability readout that measures cytotoxicity, 4 uL /well of CellTiter-Glo reagent was added into the assay plates using Bioraptr FRD. After 30 min incubation at room temperature, the luminescence intensity in the assay plates was measured using a ViewLux (PerkinElmer, Shelton, CT) plate reader.", "values": [{"smiles": "CN1C(=O)c2ccc([N+](=O)[O-])cc2C1=O", "Potency": "inactive"}, {"smiles": "COc1cc(C(=O)OC(COCCC(C)C)CN2CCOCC2)cc(OC)c1OC", "note": "(stereo not given)", "Potency": "inactive"}, {"smiles": "COc1cc(Cl)ccc1Cl", "Potency": "inactive"}, {"smiles": "CCC(C)(C)C1CCC(OC)CC1", "note": "(stereo not given)", "Potency": "inactive"}, {"smiles": "Nc1nc2ccc([N+](=O)[O-])cc2s1", "Potency": "inactive"}, {"smiles": "CC(=O)[C@H]1CC[C@H]2[C@@H]3CCC4=CC(=O)CC[C@]4(C)[C@H]3CC[C@]12C", "Potency": "60.8 µM (active) and 61.1 µM (active)"}, {"smiles": "O=C(O)CNc1ccccc1", "Potency": "inactive"}, {"smiles": "CCc1ccc(C)cc1", "Potency": "inactive"}, {"smiles": "COS(=O)(=O)O", "Potency": "inactive"}, {"smiles": "CO[Si](CCCOCC1CO1)(OC)OC", "note": "(stereo not given)", "Potency": "inactive"}, {"smiles": "Oc1ccc(Cl)c2cccnc12", "Potency": "inactive"}, {"smiles": "C[C@H]1c2cccc(O)c2C(O)=C2C(=O)[C@]3(O)C(O)=C(C(N)=O)C(=O)[C@@H](N(C)C)[C@@H]3[C@@H](O)[C@@H]21", "Potency": "inactive"}, {"smiles": "O=C(Oc1ccccc1)Oc1ccccc1", "Potency": "inactive"}, {"smiles": "COCCCN1CCC(NC(=O)c2cc(Cl)c(N)c3c2OCC3)CC1", "Potency": "inactive"}, {"smiles": "C[C@H]1O[C@H](O[C@H]2[C@H](O)[C@@H](O)[C@@H](O[C@H]3[C@H](O)[C@@H](O)[C@H](O)O[C@@H]3CO)O[C@@H]2CO)[C@H](O)[C@@H](O)[C@@H]1N[C@H]1C=C(CO)[C@@H](O)[C@H](O)[C@H]1O", "Potency": "inactive"}, {"smiles": "C=C(C)C(=O)OCCC(F)(F)C(F)(F)C(F)(F)C(F)(F)C(F)(F)C(F)(F)F", "Potency": "inactive"}, {"smiles": "CN(C)CC/C=C1\\c2ccccc2COc2ccccc21", "Potency": "inactive"}, {"smiles": "COC(=O)C1=C(C)NC(C)=C(C(=O)OCCN(C)Cc2ccccc2)C1c1cccc([N+](=O)[O-])c1", "note": "(stereo not given)", "Potency": "inactive"}, {"smiles": "CS(=O)(=O)O", "Potency": "inactive"}, {"smiles": "CC(=O)OC(C)(C)C", "Potency": "inactive"}, {"smiles": "CC(C)(C)C(=O)OCOC(=O)C1N2C(=O)CC2S(=O)(=O)C1(C)C", "note": "(stereo not given)", "Potency": "inactive"}, {"smiles": "CCc1ccc(O)c(OC)c1", "Potency": "inactive"}, {"smiles": "CN1CCN2c3ccccc3Cc3ccccc3C2C1", "note": "(stereo not given)", "Potency": "inactive"}, {"smiles": "CN(C)C(=O)Oc1cccc([N+](C)(C)C)c1", "Potency": "inactive"}, {"smiles": "CN(C(=O)CCCOc1ccc2[nH]c(=O)ccc2c1)C1CCCCC1", "Potency": "inactive"}, {"smiles": "F[Si-2](F)(F)(F)(F)F", "Potency": "inactive"}, {"smiles": "CC(CNC1CCCCC1)OC(=O)c1ccccc1", "note": "(stereo not given)", "Potency": "inactive"}, {"smiles": "Clc1ccccc1C(c1ccccc1)(c1ccccc1)n1ccnc1", "Potency": "inactive"}, {"smiles": "C[C@@H]1CCN(C(=O)[C@H](CCCN=C(N)N)NS(=O)(=O)c2cccc3c2NC[C@H](C)C3)[C@@H](C(=O)O)C1", "Potency": "inactive"}, {"smiles": "CCCCCCOC(=O)c1ccc(O)cc1", "Potency": "inactive"}, {"smiles": "Cc1ccc(C(=O)C(C)CN2CCCCC2)cc1", "note": "(stereo not given)", "Potency": "inactive"}, {"smiles": "CCCCCCCCCc1ccc(OCCOCCO)cc1", "Potency": "22.8 µM (active)"}, {"smiles": "CCCCC(CC)COC(=O)COc1ccc(Cl)cc1Cl", "note": "(stereo not given)", "Potency": "inactive"}, {"smiles": "C1CCCCCCCCCCC1", "viability change, negative = cytotoxic": "3.07% [at 18.9 µM] (inactive)"}, {"smiles": "NC(=S)Nc1cccc2ccccc12", "viability change, negative = cytotoxic": "19.4% [at 8.39 µM] (inactive)"}, {"smiles": "C=C1C(CCl)(CCl)C2(Cl)C(Cl)C(Cl)C1(Cl)C2(Cl)Cl", "note": "(stereo not given)", "Potency": "60.4 µM (active)"}, {"smiles": "C#C[C@]1(O)CC[C@H]2[C@@H]3CCC4=CC(=O)CC[C@@H]4[C@H]3CC[C@@]21CC", "Potency": "inactive"}, {"smiles": "COS(=O)(=O)C(F)(F)F", "Potency": "inactive"}, {"smiles": "CCCCC(CC)C(=O)O", "note": "(stereo not given)", "Potency": "inactive"}, {"smiles": "CC[N+](CC)(CC)CCOC(=O)C(C1CCCC1)C1CCCC1", "Potency": "inactive"}]}]}
